From PubChem BioAssay (NCATS)
Values joined by “and” are separate entries in the source; they are usually repeats but may differ in a detail not shown here. Equal entries are not always repeated. Records with an inconclusive call do not appear. A call without a number means that no potency is given here. Active and inactive are the calls of the source. Unless noted, the call rests on the fitted dose curve.

Key:
[1] = biological target: Luciferin 4-monooxygenase (Photinus pyralis) (UniProt P08659); assay: Biochemical firefly luciferase enzyme assay for NPC (AID 624030; active means well fitted curve in the direction sought with a large enough effect; an effect the other way counts as inactive or inconclusive; further: nearly all actives have a fitted effect of over 70% in size; further: potency means the concentration at half of the fitted maximal effect)
Luciferin 4-monooxygenase (Photinus pyralis), sequence (P08659 whole entry, looked up): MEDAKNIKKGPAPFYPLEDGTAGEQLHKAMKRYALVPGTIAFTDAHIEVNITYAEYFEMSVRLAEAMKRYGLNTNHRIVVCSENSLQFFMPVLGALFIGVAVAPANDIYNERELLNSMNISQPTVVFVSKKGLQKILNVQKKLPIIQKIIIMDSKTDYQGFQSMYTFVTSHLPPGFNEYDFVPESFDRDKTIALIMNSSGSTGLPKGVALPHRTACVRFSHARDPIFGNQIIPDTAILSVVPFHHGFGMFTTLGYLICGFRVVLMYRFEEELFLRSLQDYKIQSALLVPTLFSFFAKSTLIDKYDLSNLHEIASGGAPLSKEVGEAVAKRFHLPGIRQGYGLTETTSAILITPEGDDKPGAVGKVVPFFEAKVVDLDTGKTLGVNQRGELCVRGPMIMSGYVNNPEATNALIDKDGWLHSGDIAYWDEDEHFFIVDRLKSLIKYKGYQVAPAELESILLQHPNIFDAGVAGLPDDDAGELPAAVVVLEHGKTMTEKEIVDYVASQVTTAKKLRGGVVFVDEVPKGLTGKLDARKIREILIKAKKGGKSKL
Outline: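 Purified P. pyralis luciferase at 10 nM in 50 mM Tris Acetate (final), luminescence read within 5 minutes of enzyme addition to compounds. Activity normalised to PTC124 versus DMSO; concentration-response curves classed by r2, magnitude and activity.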

[2] = biological target: Thyroid hormone receptor beta (Homo sapiens) (UniProt P10828); assay: qHTS assay for small molecule agonists of thyroid hormone receptor beta signaling (AID 588545)
Thyroid hormone receptor beta (Homo sapiens), sequence (P10828 whole entry, looked up): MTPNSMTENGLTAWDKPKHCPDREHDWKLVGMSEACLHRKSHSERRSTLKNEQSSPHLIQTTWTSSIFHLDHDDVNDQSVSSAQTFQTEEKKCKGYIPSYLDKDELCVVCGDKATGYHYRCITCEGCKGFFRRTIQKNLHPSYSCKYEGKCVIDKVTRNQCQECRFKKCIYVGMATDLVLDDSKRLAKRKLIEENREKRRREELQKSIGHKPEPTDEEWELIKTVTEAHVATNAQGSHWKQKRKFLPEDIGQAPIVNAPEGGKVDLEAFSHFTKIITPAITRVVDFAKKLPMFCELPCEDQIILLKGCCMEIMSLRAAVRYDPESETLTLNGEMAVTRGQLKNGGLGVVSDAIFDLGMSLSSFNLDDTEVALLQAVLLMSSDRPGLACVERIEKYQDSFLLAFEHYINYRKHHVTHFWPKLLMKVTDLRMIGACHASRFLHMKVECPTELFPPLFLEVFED
Outline: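 Efficacy and EC50 values derive from Hill fits of qHTS titration data, normalized to 10 nM T3 and DMSO-only wells. HEK 293 reporter cells were stimulated for 18 hrs at 37 C, with beta-lactamase activity measured by CCF4 fluorescence.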

[3] = qHTS assay for small molecule antagonists of retinoid X receptor alpha signaling (AID 588546; active means well fitted inhibition curve with a large enough effect in the signal ratio, with a control signal flat, not every such curve was filed as active; the % refers to the signal ratio; further: potency means the concentration at half of the fitted maximal effect;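 on max response: cells stimulated with 9-cis-retinoic acid as agonist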); conditions: HEK293T RXRa-UAS-bla, beta-lactamase ratio, antagonist mode; measured here: W530 green channel, cytotoxicity proxy
Outline: (§1)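 Beta-lactamase reporter inhibition, read as CCF4 fluorescence ratio (ex 405, em 460/530 nm) after 2 h at RT. HEK293T UAS-bla cells, 2500/well, were stimulated with 9-cis-RA at 500 or 100 nM final alongside test compound for 18 h at 37 C.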

[4] = biological target: Retinoic acid receptor RXR-alpha (Homo sapiens) (UniProt P19793); assay: as above; conditions: HEK293T RXRa-UAS-bla, beta-lactamase ratio, antagonist mode
Retinoic acid receptor RXR-alpha (Homo sapiens), sequence (P19793 whole entry, looked up): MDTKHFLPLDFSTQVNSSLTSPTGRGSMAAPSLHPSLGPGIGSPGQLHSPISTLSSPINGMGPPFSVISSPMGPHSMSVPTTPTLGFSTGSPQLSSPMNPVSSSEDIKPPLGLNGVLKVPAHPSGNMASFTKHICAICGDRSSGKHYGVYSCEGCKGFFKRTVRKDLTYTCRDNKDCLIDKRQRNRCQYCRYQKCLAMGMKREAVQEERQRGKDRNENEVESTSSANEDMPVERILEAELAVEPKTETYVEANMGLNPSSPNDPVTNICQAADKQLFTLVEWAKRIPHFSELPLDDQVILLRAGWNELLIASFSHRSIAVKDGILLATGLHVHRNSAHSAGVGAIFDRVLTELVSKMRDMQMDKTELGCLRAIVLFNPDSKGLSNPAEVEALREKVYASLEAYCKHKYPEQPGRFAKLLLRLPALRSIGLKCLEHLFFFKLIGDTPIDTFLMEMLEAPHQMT
Outline: as §1

[5] = biological target: Peroxisome proliferator-activated receptor gamma (Homo sapiens) (UniProt P37231); assay: qHTS assay for small molecule agonists of peroxisome proliferator-activated receptor gamma signaling (AID 588536; active means well fitted curve in the direction sought with a large enough effect in the signal ratio, with a control signal flat, not every such curve was filed as active; the % refers to the signal ratio)
Peroxisome proliferator-activated receptor gamma (Homo sapiens), sequence (P37231 whole entry, looked up): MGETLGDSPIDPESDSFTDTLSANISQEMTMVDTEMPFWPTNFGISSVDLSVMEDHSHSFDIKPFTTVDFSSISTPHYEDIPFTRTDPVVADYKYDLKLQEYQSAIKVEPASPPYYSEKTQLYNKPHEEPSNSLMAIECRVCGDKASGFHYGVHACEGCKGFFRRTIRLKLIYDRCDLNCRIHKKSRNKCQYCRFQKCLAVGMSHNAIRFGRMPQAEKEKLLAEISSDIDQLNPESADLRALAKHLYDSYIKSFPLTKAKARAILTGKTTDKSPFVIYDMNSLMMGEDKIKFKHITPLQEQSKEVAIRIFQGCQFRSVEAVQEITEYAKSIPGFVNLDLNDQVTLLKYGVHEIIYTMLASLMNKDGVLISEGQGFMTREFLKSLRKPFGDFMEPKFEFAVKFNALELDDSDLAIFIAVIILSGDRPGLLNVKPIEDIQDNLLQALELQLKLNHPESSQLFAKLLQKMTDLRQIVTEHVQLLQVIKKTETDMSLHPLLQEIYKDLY
Outline: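 Ratiometric blue/green fluorescence (405 nm excitation; 460 and 530 nm emission) from CCF4-loaded HEK293 reporter cells serves as signal. Exposure to test compounds lasts 16 h at 37 C in medium containing 1% charcoal/dextran-treated serum.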

[6] = biological target: Peroxisome proliferator-activated receptor gamma (Homo sapiens) (UniProt P37231); assay: qHTS assay for small molecule antagonists of peroxisome proliferator-activated receptor gamma signaling (AID 588537; active means well fitted inhibition curve with a large enough effect in the signal ratio, with a control signal flat, not every such curve was filed as active; the % refers to the signal ratio;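 further: reporter cells co-stimulated with 50 nM rosiglitazone agonist during compound treatment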)
Outline: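 Step one: plate 3000 HEK293 UAS-bla cells per well in medium with 1% stripped serum and hold 6-6.5 h at 37 C. Step two: add compound and 50 nM agonist for 16 h. Step three: CCF4 loading, fluorescence read.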

[7] = biological target: Vitamin D3 receptor (Homo sapiens) (UniProt P11473); assay: qHTS assay for small molecule agonists of vitamin D receptor signaling (AID 588543)
Vitamin D3 receptor (Homo sapiens), sequence (P11473 whole entry, looked up): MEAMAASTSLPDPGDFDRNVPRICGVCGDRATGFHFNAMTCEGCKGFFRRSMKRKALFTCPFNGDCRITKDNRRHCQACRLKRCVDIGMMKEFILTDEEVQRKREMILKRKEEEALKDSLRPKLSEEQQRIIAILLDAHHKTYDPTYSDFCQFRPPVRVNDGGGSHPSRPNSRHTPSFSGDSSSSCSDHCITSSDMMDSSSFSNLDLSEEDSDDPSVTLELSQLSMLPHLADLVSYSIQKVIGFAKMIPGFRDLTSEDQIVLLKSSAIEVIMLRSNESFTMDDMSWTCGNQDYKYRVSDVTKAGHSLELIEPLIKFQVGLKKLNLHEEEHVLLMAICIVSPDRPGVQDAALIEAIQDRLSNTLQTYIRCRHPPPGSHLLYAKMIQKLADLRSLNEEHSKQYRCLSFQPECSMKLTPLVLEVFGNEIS
Outline: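 β-lactamase reporter, VDR-UAS-bla HEK293T, agonist mode. Cells plated 5 h at 37 °C, compound titration 16 h at 37 °C, CCF4 dye 2 h RT, ratio 460/530 nm. Hill fit → EC50, efficacy vs 50 nM 1α,25-(OH)2D3.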

[8] = qHTS assay for small molecule agonists of retinoid X receptor alpha signaling (AID 588544); conditions: HEK293T RXRa-UAS-bla, beta-lactamase reporter, 18 h; 530 nm emission
[9] = biological target: Thyroid hormone receptor beta (Homo sapiens) (UniProt P10828); assay: qHTS assay for small molecule antagonists of thyroid hormone receptor beta signaling (AID 588547; active means well fitted inhibition curve with a large enough effect in the signal ratio, with a control signal flat, not every such curve was filed as active; the % refers to the signal ratio;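 further: cells stimulated with 0.4 nM T3 agonist during compound exposure; series mostly up to about 77 µM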); conditions: TR-UAS-bla HEK293, beta-lactamase ratio, antagonist mode, 18 h
Outline: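 TR-UAS-bla GripTite HEK293 cells in 2% charcoal/dextran FBS medium; compounds 0.59 nM to 92 uM with T3 at 0.4nM final, 18 h at 37 C. Beta-lactamase read by CCF4 fluorescence (460/530 nm); Hill fits gave IC50 and efficacy.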

[10] = biological target: Vitamin D3 receptor (Homo sapiens) (UniProt P11473); assay: qHTS assay for small molecule antagonists of vitamin D receptor signaling (AID 588541);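 further: receptor activated by calcitriol during compound treatment; series mostly up to about 77 µM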
Outline: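 VDR-UAS-bla HEK293T cells in 2% charcoal-stripped FBS were stimulated with 1-alpha,25-dihydroxyvitamin D3 (3 nM final) plus compound for 16 h at 37 C. The beta-lactamase CCF4 readout was normalized to 50 nM agonist and DMSO, and Hill fits gave IC50.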

[11] = S16 Schwann cell viability assay (CellTiter-Glo assay) (AID 624031; active means well fitted curve in the direction sought with a large enough effect; an effect the other way counts as inactive or inconclusive;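 further: cellular ATP luminescence as a viability measure; series mostly up to about 58 µM; nearly all actives have a fitted effect of over 70% in size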)
Outline: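 This viability control uses native rat S16 Schwann cells grown in DMEM plus 10% FBS. After a 24 h compound treatment at 37 °C, CellTiter-Glo luminescence reports ATP content, scaled against DMSO-treated and cell-free wells.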

[12] = S16 Schwann cell PMP22 intronic element firefly luciferase assay (AID 624032; active means well fitted curve in the direction sought with a large enough effect; an effect the other way counts as inactive or inconclusive; further: series mostly up to about 58 µM; nearly all actives have a fitted effect of over 30% in size)
Outline: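 Rat S16 Schwann cells stably carrying firefly luciferase driven by a PMP22 intronic element, in 10% FBS, treated 24 h at 37 C. ONE-Glo luminescence normalized to PTC124 control and DMSO (0%); curves classed by r2, magnitude and activity.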

[13] = S16 Schwann cell PMP22 intronic element beta-lactamase assay (AID 624044); further: potency means the concentration at half of the fitted maximal effect; nearly all actives have a fitted effect of over 15% in size
Outline: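 Rat S16 Schwann cells with beta-Lac driven by a PMP22 intronic element, compound-treated 24 h at 37 °C. LiveBLAzer FRET B/G read: 460 nm normalized to potassium clavulanate vs DMSO; 535 nm FRET as viability; concentration-effect curves classified.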

SMILES: CCCCNc1ccc(C(=O)OCCN(CC)CC)cc1
- Potency [1]: inactive

SMILES: CC(C)(c1ccc(O)cc1)c1ccc(O)cc1
- outcome [2]: inactive
- max response [3]: -4.03% and -11.6%
- max response [4]: -28% (inactive) and 10.2% (inactive)

SMILES: Nc1cccc2c(N)cccc12
- outcome [5]: inactive
- outcome [6]: inactive
- outcome [7]: inactive
- max response [8]: 9.18%
- outcome [2]: inactive
- max response [3]: 0.949% and -3.88%
- max response [4]: -3.27% (inactive) and -4.14% (inactive)
- activity change % (negative = inhibition) [9]: 0% (inactive) and 7.22% (inactive)
- Potency [1]: inactive

SMILES: COc1cc(C=O)ccc1O
- outcome [5]: inactive
- outcome [6]: inactive
- outcome [10]: inactive
- outcome [7]: inactive
- max response [8]: -4.86%
- outcome [2]: inactive
- max response [3]: -4.04% and -15.4%
- max response [4]: 30% (inactive) and 5.74% (inactive)
- activity change % (negative = inhibition) [9]: 9.41% (inactive) and -10.4% (inactive)
- Potency [1]: inactive

SMILES: Brc1ccccc1-c1ccccc1
- outcome [10]: inactive
- outcome [7]: inactive
- max response [8]: 10.3%
- outcome [2]: inactive
- max response [3]: 1.21%
- max response [4]: -2.01% (inactive)
- activity change % (negative = inhibition) [9]: -16.6% (inactive)
- Potency [1]: inactive

SMILES: CCN(CC)CCOc1ccc(/C(=C(\Cl)c2ccccc2)c2ccccc2)cc1
- outcome [7]: inactive
- max response [3]: -2.07%
- Potency [4]: 39.8 µM (active)

SMILES: O=C(Oc1ccccc1)c1cccc(C(=O)Oc2ccccc2)c1
- outcome [6]: inactive
- outcome [10]: inactive
- outcome [7]: inactive
- max response [8]: 15.8%
- outcome [2]: inactive
- max response [3]: 0.814%
- max response [4]: -33.4% (inactive)
- activity change % (negative = inhibition) [9]: 0.996% (inactive)

SMILES: CN1C(=O)c2ccccc2C1=O
- outcome [5]: inactive
- outcome [6]: inactive
- outcome [10]: inactive
- outcome [7]: inactive
- max response [8]: -17.2%
- outcome [2]: inactive
- activity change % (negative = inhibition) [9]: -4.79% (inactive)
- Potency [1]: inactive

SMILES: N[C@@H](Cc1cc(I)c(O)c(I)c1)C(=O)O
- Potency [1]: inactive

SMILES: CC(=O)OC/C=C(C)/C=C/C=C(C)/C=C/C1=C(C)CCCC1(C)C
- outcome [5]: inactive
- outcome [10]: inactive
- outcome [7]: inactive
- outcome [2]: inactive
- max response [3]: 10.5%
- max response [4]: 0.429% (inactive)
- activity change % (negative = inhibition) [9]: 1.82% (inactive)
- Potency [1]: inactive

SMILES: CCCCCCCCCCCC[N+](C)(C)Cc1ccccc1
- outcome [5]: inactive
- outcome [6]: inactive
- outcome [10]: inactive
- outcome [7]: inactive
- outcome [2]: inactive
- activity change % (negative = inhibition) [9]: -19.6% (inactive)
- Potency [1]: inactive

SMILES: Nc1ccc(O)cc1
- outcome [6]: inactive
- outcome [7]: inactive
- max response [8]: 21.6%
- max response [3]: -3.95%
- max response [4]: -4.53% (inactive)

SMILES: O=C1OC2(c3ccccc31)c1cc(I)c(O)c(I)c1Oc1c2cc(I)c(O)c1I
- Potency [1]: 14.4 µM (active)

SMILES: Cc1cc(C(C)(C)C)c(O)c(C(C)(C)C)c1
- outcome [5]: inactive
- outcome [6]: inactive
- max response [8]: -14.9%
- outcome [2]: inactive
- activity change % (negative = inhibition) [9]: -7.42% (inactive)
- Potency [1]: inactive

SMILES: CCCC(=O)c1cc(O)c(O)cc1O
- outcome [5]: inactive
- outcome [6]: inactive
- outcome [10]: inactive
- outcome [7]: inactive
- max response [8]: 11.4%
- outcome [2]: inactive
- max response [3]: 4.85%
- max response [4]: 15.9% (inactive)
- activity change % (negative = inhibition) [9]: -21% (inactive)

SMILES: Oc1ccccc1
- outcome [5]: inactive
- max response [3]: -7.3% and -10.8% and -13%
- max response [4]: 17.6% (inactive) and -10.1% (inactive) and 2.32% (inactive)
- Potency [1]: inactive

SMILES: CCCCC(CC)COC(=O)c1ccccc1C(=O)O (centres undefined)
- outcome [10]: inactive
- outcome [7]: inactive
- max response [8]: 0.375% and 2.79%
- outcome [2]: inactive
- max response [3]: -0.199% and -12.8%
- max response [4]: -7.29% (inactive) and -5.81% (inactive)
- activity change % (negative = inhibition) [9]: -5.5% (inactive) and 6.91% (inactive)

SMILES: Cc1ccc(O)cc1
- outcome [5]: inactive
- outcome [6]: inactive
- outcome [10]: inactive
- outcome [7]: inactive
- max response [8]: -3.32%
- outcome [2]: inactive
- max response [3]: -4.07%
- max response [4]: 9.57% (inactive)
- activity change % (negative = inhibition) [9]: -4.08% (inactive)

SMILES: CC(C)(C)C(=O)OCOC(=O)C1N2C(=O)CC2S(=O)(=O)C1(C)C (centres undefined)
- Potency [1]: inactive

SMILES: Nc1c2ccccc2nc2ccccc12
- outcome [5]: inactive
- Potency [1]: inactive
- Potency [11]: inactive
- Potency [12]: inactive
- Potency [13]: 22.4 µM (active)

SMILES: C=CCOc1cc(Cl)ccc1C(=O)NCCN(CC)CC
- Potency [1]: inactive

SMILES: Cc1ncc(CO)c(CO)c1O
- outcome [5]: inactive
- outcome [6]: inactive
- outcome [10]: inactive
- outcome [7]: inactive
- max response [8]: -11.9%
- max response [3]: -0.0047%
- max response [4]: 7.42% (inactive)
- Potency [1]: inactive

SMILES: COC(=O)c1c(Cl)c(Cl)c(C(=O)OC)c(Cl)c1Cl
- outcome [6]: inactive
- outcome [10]: inactive
- outcome [7]: inactive
- max response [8]: -4.07%
- outcome [2]: inactive
- max response [3]: -11.5%
- max response [4]: 4.25% (inactive)
- activity change % (negative = inhibition) [9]: 3.31% (inactive)
- Potency [1]: inactive

SMILES: O=C(NO)c1ccccc1
- outcome [10]: inactive
- outcome [7]: inactive
- outcome [2]: inactive
- max response [3]: -10.6%
- max response [4]: -9.23% (inactive)
- activity change % (negative = inhibition) [9]: -5.82% (inactive)
- Potency [1]: inactive

SMILES: CO[C@@]1(NC(=O)CSC[C@@H](N)C(=O)O)C(=O)N2C(C(=O)O)=C(CSc3nnnn3C)CS[C@@H]21
- Potency [1]: inactive

SMILES: OCc1c[nH]c2ccccc12
- outcome [5]: inactive
- outcome [10]: inactive
- outcome [7]: inactive
- max response [8]: 1.88%
- outcome [2]: inactive
- max response [3]: 2.29%
- max response [4]: -2.51% (inactive)
- activity change % (negative = inhibition) [9]: 13% (inactive)

SMILES: CC(=O)OCC(=O)Nc1cc(C#N)cc(NC(=O)COC(C)=O)c1Cl
- Potency [1]: inactive

SMILES: O=C(c1ccccc1)c1ccccc1
- outcome [10]: inactive
- outcome [7]: inactive
- max response [8]: -13.1% and -5.43%
- max response [3]: -0.815% and -2.27%
- max response [4]: 29.2% (inactive) and -10.9% (inactive)
- Potency [1]: inactive
